# USP30 inh: inhibitors of human USP30 deubiquitinase; Ubiquitin carboxyl-terminal hydrolase 30 (Homo sapiens), Q70CQ3; purified USP30, Ub-rhodamine cleavage fluorescence; inhibition, % at 25 µM; 47,000 tested, 5.3% active; AID 1645860, 2021
# OTUD3 block: inhibitors of human OTUD3 deubiquitinase; purified OTUD3, Ub-rhodamine fluorescence, 2 h; AID 1645858, 2021; OTU domain-containing protein 3 (Homo sapiens), Q5T2D3; 47,000 tested, 0.7% active; inhibition, % at 25 µM
# USP28 inh: inhibitors of human USP28 deubiquitinase. Ubiquitin carboxyl-terminal hydrolase 28 (Homo sapiens), Q96RU2. purified USP28, Ub-rhodamine cleavage fluorescence, 30 min. inhibition, % at 25 µM. 47,000 tested, 3% active
# USP17 inh: inhibitors of human USP17 deubiquitinase. Ubiquitin carboxyl-terminal hydrolase 17-like protein 5 (Homo sapiens), A8MUK1. purified USP17, Ub-rhodamine cleavage fluorescence, 3 h. inhibition, % at 50 µM. 47,000 tested, 6.5% active. AID 1645855, 2021
# Active calls of the source: *; i = inactive; / = no result shown. The list is not random: actives were taken first. Their share in the collection is about 12%. Rule as the data show it: active = inhibition above about 30%; inactive = the rest.
SMILES,USP30 inh,OTUD3 block,USP28 inh,USP17 inh
COc1ccccc1CNC(=O)c1[nH]nc2c1CCc1ccccc1-2,4.4,0.1,29.1,0.0
O=C1CCC[C@@H]2[C@H](C[C@H](c3ccccc3)N2C(=O)COc2ccc(F)cc2)N1,11.4,8.2,7.4,-0.1
CN(c1ccc(Oc2ccc(C(F)(F)F)cn2)cc1)S(=O)(=O)c1ccccc1,-4.2,7.8,17.0,38.0*
Fc1ccccc1-c1nnc(SCc2ccccc2)n1Cc1ccccc1,56.2*,34.8*,63.8*,48.1*
CC(=O)Nc1ccc(Oc2nc(-c3ccccc3)ncc2S(=O)(=O)c2ccc(C)cc2)cc1,17.4,2.3,5.1,17.4
CC1=C(C(=O)OC(C)C)C(c2sccc2C)n2c(nc3ccccc32)N1 (stereo not drawn),-21.2,0.4,-10.6,-0.2
Cc1ccc(S(=O)(=O)Nc2cccc(-c3ccc4nnc(C)n4n3)c2)cc1,-1.7,-0.2,-7.2,-2.1
NC(=O)C1CCN(C(=O)c2nnn(-c3ccc(OC(F)(F)F)cc3)n2)CC1,11.8,-0.7,0.0,-2.2
Cc1cccc(OCCCSc2nc3ccc(C)cc3[nH]2)c1,24.1,14.6,28.1,22.5
O=C(Cn1nc2c3c4c(sc3ncn2c1=O)CCCCC4)Nc1ccc(Cl)cc1F,28.6,14.9,18.3,69.8*
COc1ccc(-c2nc(CNC(=O)c3ccccc3F)cs2)cc1,27.8,6.7,14.3,4.2
CCC(C)Oc1cccc(C(=O)Nc2ccc(CN3CCOCC3)cc2)c1 (stereo not drawn),0.4,-3.3,80.0*,-8.4
O=C1CC(CNS(=O)(=O)c2ccc(F)cc2)CN1c1ccc(F)cc1 (stereo not drawn),0.0,20.2,9.1,3.4
COc1ccc(-c2noc(NCCc3ccccc3)n2)cc1,24.0,13.5,15.2,36.6*
O=C(Cn1cnc2c(cnn2-c2ccc(Cl)cc2)c1=O)NCc1ccccc1Cl,28.8,35.6*,8.9,55.0*
Cc1ccc(OCCNC(=O)c2cc(=O)[nH]c3ccccc23)cc1,-1.9,0.1,2.1,42.5*
COc1ccc(CCN2CC(=O)N3C(C)c4[nH]c5ccccc5c4C[C@@H]3C2=O)cc1 (stereo partly drawn),-21.2,-13.8,-19.1,-14.5
O=C(NCCc1ccccc1)c1ccccc1-c1ccccc1C(=O)NCCc1ccccc1,31.6*,25.4,13.2,11.5
COc1ccc(CNC(=O)C(C)n2nc(-c3ccco3)c(-c3cc(C)no3)cc2=O)cc1 (stereo not drawn),28.1,14.5,22.6,63.6*
COc1ccc(C(=O)c2oc3ccccc3c2NC(=O)COc2ccccc2F)cc1,21.6,10.1,4.7,22.9
Cc1noc(-c2ccnc(-n3cnc(C(=O)NC4CCCCCC4)c3)c2)n1,2.6,0.0,-5.6,5.2
O=C(COC(=O)c1cc(Cl)ccc1O)Nc1ccc2c(c1)OCCO2,18.9,16.2,13.9,60.0*
COc1cccc(NC(=O)CSc2cc(C)c3cc(S(=O)(=O)N(C)C)ccc3n2)c1,-60.7,-12.0,-12.3,-19.4
CCOc1ccc(CCNC(=O)c2cnc(Nc3ccccc3OC)c3ccccc23)cc1OCC,17.0,15.8,9.0,9.8
COC(=O)CN1C(=O)CSc2ccc(S(=O)(=O)Nc3cccc(F)c3)cc21,13.7,17.4,15.7,8.7
SMILES,USP30 inh,OTUD3 block,USP28 inh,USP17 inh
Cc1ccc(-n2nnc(C(=O)Nc3ccccc3F)c2C)cc1C,/,4.4,/,56.1*
Cc1ccc2c(c1)c(=O)c(C(=O)c1ccc(F)cc1)cn2CC(=O)Nc1ccc2c(c1)OCCO2,-2.1,1.4,8.0,69.9*
COc1ccc(Cn2c(=O)[nH]c3cc(C(=O)NCCCN4CCN(c5cccc(Cl)c5)CC4)ccc3c2=O)cc1,46.2*,20.4,11.5,50.6*
CC(Sc1nnc(-c2ccccc2F)n1Cc1ccccc1)C(=O)N1CCc2ccccc21 (stereo not drawn),41.9*,25.1,17.7,24.1
CCCCCCC(C)/C=C(C)/C=C/C(=O)N[C@H]1CC2(O[C@H]1O)[C@@H]1O[C@@H]1C(=O)[C@@H]1O[C@@H]12 (stereo partly drawn),42.1*,-8.9,4.7,30.4*
O=C(Nc1nnc(-c2ccc(Br)cc2)o1)C(c1ccccc1)c1ccccc1,17.4,12.1,12.2,6.3
Cc1cc(N2CCOCC2)nc2ccc(NC(=O)CCC(=O)Nc3ccc(F)cc3)cc12,39.3*,20.7,11.8,60.4*
COc1ccc2c(C)c(CCC(=O)N3CCN(c4ccc(F)cc4)CC3)c(=O)oc2c1,7.5,-8.7,-13.4,-15.0
COc1cc2c(=O)n(CCCC(=O)NCC3CCCO3)c(=O)n(CC(=O)NC3CCCCC3)c2cc1OC (stereo not drawn),33.1*,10.4,11.1,3.3
Cc1cc(C(=O)N2CCCCC2)c2c(=O)n(Cc3ccc4nonc4c3)c(=O)n(C)c2n1,-19.9,6.6,7.9,33.7*
O=C(CCc1nnc2n(Cc3ccccc3Cl)c(=O)c3ccccc3n12)NCc1ccccn1,65.2*,13.0,36.4*,44.6*
Cc1ccc(-c2nc3c(s2)CN(C(=O)COc2cccc(C)c2)CC3)cc1,-2.8,-3.2,-2.3,-2.4
COc1ccc(NC(C)=O)cc1S(=O)(=O)N(CC(=O)Nc1ccc(C)cc1)CC(=O)Nc1ccc(C)cc1,19.3,-5.2,-8.2,33.6*
COc1ccc(CNCc2c(C(=O)O)n(Cc3ccc(F)cc3Cl)c3cc(C)ccc23)cc1,62.6*,13.4,28.0,57.2*
COc1cccc(/C=C/C(=O)Nc2ccc(N3CCOCC3)cc2)c1OC,12.7,6.5,59.6*,30.4*
Cc1ccccc1NC(=O)c1nc(-c2cn(Cc3ccc(F)cc3)nn2)no1,9.1,13.9,12.0,78.5*
COc1ccccc1NC(=O)CSc1nnc(-c2ccccn2)n1-c1cc(C)cc(C)c1,-17.0,-13.4,-3.4,34.5*
CCOc1ccc(N(CC(=O)N2CCN(C)CC2)S(=O)(=O)c2ccc(SC)cc2)cc1,-2.9,-8.9,-0.2,-5.2
CN1CCN(C(=O)c2cc3cc(F)ccc3n2C)CC(C(N)=O)C1 (stereo not drawn),-1.7,1.8,-2.8,2.4
COC(=O)[C@@H]1Cc2ncn(Cc3ccccc3)c2CN1S(C)(=O)=O,7.6,8.8,6.5,-4.0
O=C(c1ccccc1F)N1CCC(c2[nH]nc3nccnc23)CC1,35.4*,14.6,18.6,17.3
CC(=O)Nc1onc(C)c1-c1ccc(C)c(S(=O)(=O)N2CCCCC2)c1,-13.1,-9.8,-0.7,-6.8
Cc1cccc(NS(=O)(=O)c2ccc3[nH]c(=O)cc(C(=O)O)c3c2)c1,-32.0,17.6,18.4,-27.7
O=C(COc1ccc(N2CC(C(=O)NCc3ccccc3)CC2=O)cc1)Nc1ccccc1Cl (stereo not drawn),52.0*,12.8,12.5,56.0*
COc1ccc(-c2nn(-c3ccccc3)c3[nH]c(=O)c(CNCc4cccs4)cc23)cc1,-43.8,0.7,7.9,-0.1
SMILES,USP30 inh,OTUD3 block,USP28 inh,USP17 inh
COc1ccc(S(=O)(=O)N2CCC[C@@H](Cn3nnc(-c4ccncc4)n3)C2)cc1,10.2,-0.3,5.1,3.9
CCOC(=O)N1CCN(C(=O)c2ccc3c(=O)n(CCOC)c(=O)[nH]c3c2)CC1,4.4,-0.6,-2.8,-10.6
COc1cnc(-c2ccccn2)nc1Sc1ccccc1Cl,87.2*,26.1,5.0,38.8*
Cc1ccc2[nH]c3c(=O)n(Cc4cccnc4)cnc3c2c1,16.7,3.9,6.6,34.3*
O=C(CC(c1cccc(F)c1)n1cccc1)NCc1ccccc1 (stereo not drawn),0.2,-9.8,-0.4,7.9
Cc1cc(NCC2CC2)n2nc(Nc3cc(Cl)ccc3C)nc2n1,30.9*,10.9,10.6,70.9*

# Bioassay records as filed in PubChem.
